Only some compounds are listed: those with a hit (about 1.6% of all), similar ones and a draw of the others.
KCNQ2 pot = potentiators of rat KCNQ2 potassium channel; B-score at 10 µM; 0.54% of 310,000 active; CHO-K1 KCNQ2, FluxOR thallium flux fluorescence; hits give high values; AID 2239, 2010; Potassium voltage-gated channel subfamily KQT member 2 (Rattus norvegicus), O88943;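 active means fluorescence ratio B-score at least 3 SD of library B-scores, with initial fluorescence B-score within 3 of them, cut at about 5.3 in these data; same plate scores as AID 2156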;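 further: B-score of peak minus minimum over baseline fluorescence ratio after K+ and Tl+ stimulus; positive B-score means potentiation of KCNQ2 with more thallium influx and brighter signal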
KCNQ2 inh = rat KCNQ2 potassium channel inhibitors, primary screen, cell-based, CHO-K1, FluxOR thallium flux, B-score. 20 min; hits give low values. B-score at 10 µM. 1.1% of 310,000 active;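 active means fluorescence ratio B-score at most minus 3 library SDs, with starting brightness B-score within 2 library SDs, cut at about -5.5 in these data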
KCNQ2 block conf = rat KCNQ2 potassium channel inhibitors, confirmation, cell-based, thallium flux; activity change, negative = inhibition, % at 10 µM; 57% of 1,000 active; AID 493025, 2011; shares compounds with KCNQ2 inh; KCNQ2-expressing cells, inhibition; hits give low values;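 further: 0% = vehicle wells and values are ratio percent relative to vehicle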
KCNQ1 spec = human KCNQ1 channel inhibition, counter-screen for KCNQ2 inhibitor project, cell-based, FluxOR thallium flux | KCNQ1-expressing cells, FluxOR thallium flux fluorescence; hits give low values | 15% of 1,000 active | shares compounds with KCNQ2 inh | AID 493026, 2011 | activity change, negative = inhibition, % at 10 µM;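 active means activity change at least 3 SD of negative controls below their mean in both duplicate wells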;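 further: CHO cells stably transfected with KCNQ1 and depolarized by potassium stimulus; peak minus minimum fluorescence over baseline after thallium addition; 0% = vehicle negative control and -100% = blank without thallium stimulus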
Target sequence (P51787 whole entry, looked up): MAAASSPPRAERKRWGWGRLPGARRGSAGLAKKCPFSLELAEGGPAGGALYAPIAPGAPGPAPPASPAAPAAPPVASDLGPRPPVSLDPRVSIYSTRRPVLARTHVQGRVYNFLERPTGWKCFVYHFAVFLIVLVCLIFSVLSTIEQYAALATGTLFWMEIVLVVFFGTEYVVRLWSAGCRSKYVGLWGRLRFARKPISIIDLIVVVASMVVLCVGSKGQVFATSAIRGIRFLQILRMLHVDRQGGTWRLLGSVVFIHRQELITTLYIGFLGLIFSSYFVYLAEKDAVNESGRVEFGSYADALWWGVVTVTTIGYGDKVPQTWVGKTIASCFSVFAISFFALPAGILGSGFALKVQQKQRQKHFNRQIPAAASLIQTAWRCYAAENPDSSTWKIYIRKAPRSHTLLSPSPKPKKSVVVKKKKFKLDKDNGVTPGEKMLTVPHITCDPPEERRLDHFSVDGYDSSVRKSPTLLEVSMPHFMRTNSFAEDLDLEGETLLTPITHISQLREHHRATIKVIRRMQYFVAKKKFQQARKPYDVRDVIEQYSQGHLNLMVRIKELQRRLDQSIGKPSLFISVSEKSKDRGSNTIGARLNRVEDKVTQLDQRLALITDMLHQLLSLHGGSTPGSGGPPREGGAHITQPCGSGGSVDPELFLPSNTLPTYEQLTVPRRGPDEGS
CHO parental ctr = thallium flux change in parental CHO cells, counter-screen for KCNQ2 inhibitor project; shares compounds with KCNQ2 inh; hits give low values; activity change, % at 10 µM; 14% of 1,000 active;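 further: 0% = vehicle negative controls with stimulus buffer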
KCNQ2 patch conf = rat KCNQ2 channel inhibitors, confirmation, cell-based, automated patch clamp, single concentration. shares compounds with KCNQ2 inh. KCNQ2-expressing cells, automated patch clamp current. calls only at 10 µM. 49% of 550 active
* hit, by the source's call; i = inactive; nt = no result given; + = active, no number. Unless noted, how the calls were made is not given here.

SMILES | KCNQ2 pot | KCNQ2 inh | KCNQ2 block conf | KCNQ1 spec | CHO parental ctr | others
Cc1ccc(OCc2cc(C(=O)N(C)Cc3cnc4ccccn34)no2)cc1C | 1.6 | i | nt | nt | nt
COc1cccc(/C=C(/C(=O)OCC(=O)NC2CCCCCCC2)c2ccccc2)c1 | -8.5 | -8.5* | -16%* | i | i | KCNQ2 patch conf=i
Cc1ccccc1OCC(=O)Nc1cc(Cl)ccc1Oc1ccccc1 | -7.4 | -7.4* | -26%* | i | i | KCNQ2 patch conf=i
CC1(C)CCCN(C(=O)N2c3ccccc3Sc3ccccc32)C1 | -8.6 | -8.6* | i | i | i
O=C(Cc1coc2ccc3ccccc3c12)NCc1ccccc1 | 0.14 | i | nt | nt | nt
COc1ccccc1N1CCN(C(=O)c2oc3cc(C)cc(C)c3c2C)CC1 | -8.2 | -8.2* | i | i | i
CSc1nc2ccc3nc(NC(=O)c4ccc(C)cc4)sc3c2s1 | 0.66 | i | nt | nt | nt
CS(=O)(=O)N1CCN(c2ccccc2NC(=O)c2cccc3ccccc23)CC1 | nt | i | nt | nt | nt
CCN1CC(CN(C)Cc2nc(Cc3ccccc3)no2)CC1=O (stereo not drawn) | 0.76 | i | nt | nt | nt
CC1C(=O)N2CCCc3cc(NC(=O)c4ccccc4Br)cc1c32 (stereo not drawn) | nt | i | nt | nt | nt
CCn1c(=O)c(C(=O)NCc2ccccc2Cl)c(O)c2ccccc21 | -8.4 | -8.4* | -36%* | -37%* | -23%* | KCNQ2 patch conf=i
CC(=O)N(C)c1ccc(NCc2cc(=O)oc3cc(C)c(O)cc23)cc1 | 0.14 | i | nt | nt | nt
Cc1cc(C)n(C(=O)c2cccc(S(=O)(=O)N3CCOCC3)c2)n1 | nt | i | nt | nt | nt
CCOC(=O)N1CCc2c(sc3c2c(=O)n(Cc2ccccc2)c(=O)n3Cc2cccc(C)c2)C1 | -8.6 | -8.6* | -44%* | -30%* | -28%* | KCNQ2 patch conf=i
Cc1nc2ccc([N+](=O)[O-])cc2[nH]1 | 0.64 | i | nt | nt | nt
COCCOC(=O)/C(=C/c1ccc(OC(=O)c2ccccc2)cc1)C(C)=O | 0.27 | i | nt | nt | nt
C=CCc1ccccc1OCC(O)CN1C(=O)c2ccccc2C1=O (stereo not drawn) | -12 | -12* | i | i | i
COc1cccc(CNC(=O)CSCc2cnn(-c3ccccc3)c2-n2cccc2)c1OC | nt | i | nt | nt | nt
CCCN(CCC)C(=O)c1cn(C)c2ccc(S(=O)(=O)N3CCCC3)cc2c1=O | 0.76 | i | nt | nt | nt
Cc1ccc(S(=O)(=O)Nc2cccc(C(=O)NCC3(N4CCCCC4)CCCCC3)c2)cc1F | 1 | i | nt | nt | nt
COC(=O)CN(c1ccc(F)cc1)S(=O)(=O)c1ccccc1 | 0.81 | i | nt | nt | nt
CCOc1cc(S(=O)(=O)n2ccnc2)ccc1Cl | nt | i | nt | nt | nt
COc1cccc(NC(=O)C(NCC2CCCCC2)c2ccccc2)c1 (stereo not drawn) | -10 | -10* | -28%* | i | i | KCNQ2 patch conf=+
O=S(=O)(C/C(=C/CO)S(=O)(=O)c1ccccc1)c1ccccc1 | -8 | -8* | i | i | i
COc1cc(OC)cc(C(=O)Nn2cc(C(=O)Nc3c(F)cccc3F)c3ccccc3c2=O)c1 | -6.9 | -6.9* | i | i | i
SMILES | KCNQ2 pot | KCNQ2 inh | KCNQ2 block conf | KCNQ1 spec | CHO parental ctr | others
N#CCCCCn1ccc(NC(=O)c2ccc(Cl)cc2O)n1 | 1.2 | i | nt | nt | nt
CC[n+]1c(/C=C/c2ccc(OC)c(OC)c2)ccc2ccccc21 | nt | i | nt | nt | nt
CN(Cc1ccccc1)C(=O)c1[nH]cnc1C(=O)N[C@@H](Cc1ccccc1)C(=O)OC(C)(C)C | nt | i | nt | nt | nt
Fc1ccc(C(c2nnnn2C2CCCC2)N(Cc2ccco2)CC2CCCO2)cc1 (stereo not drawn) | nt | i | nt | nt | nt
O=C(COC(=O)C1=COCCO1)NCc1ccc(Cl)cc1 | 0.55 | i | nt | nt | nt
Cn1c(C(=O)N2CCc3ccccc3C2)cc2oc3ccccc3c21 | -11 | -11* | -16%* | i | i | KCNQ2 patch conf=+
O=C(COc1ccc(F)cc1Cl)Nc1ccccc1C(=O)N1CCCCC1 | -8.6 | -8.6* | -22%* | i | i | KCNQ2 patch conf=+
O=C(NCC(=O)N1CCCC(C(F)(F)F)C1)c1ccc2ccccc2c1 (stereo not drawn) | -6.9 | -6.9* | i | i | i
COc1ccc(OC)c(S(=O)(=O)CC(O)COc2ccccc2Cl)c1 (stereo not drawn) | 1.6 | i | nt | nt | nt
CN(Cc1ccccc1)C1CCNCC1 | 0.43 | i | nt | nt | nt

High-throughput results: PubChem, Johns Hopkins Ion Channel Center
